Screens as filed in PubChem.
Shown are actives, neighbours in structure and some others; about 10% of the full set was active somewhere.
GLA inh pH 4.5: alpha-galactosidase A (human) inhibition, pH 4.5; P06280; purified enzyme, 4-MU-alpha-Gal fluorescence, pH 4.5; activity change, negative = inhibition, % at 105 µM; 230,000 tested, under 10 active; AID 1467;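 also: 0% = full activity with enzyme and -100% = basal without enzyme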
Target sequence (P06280 whole entry, looked up): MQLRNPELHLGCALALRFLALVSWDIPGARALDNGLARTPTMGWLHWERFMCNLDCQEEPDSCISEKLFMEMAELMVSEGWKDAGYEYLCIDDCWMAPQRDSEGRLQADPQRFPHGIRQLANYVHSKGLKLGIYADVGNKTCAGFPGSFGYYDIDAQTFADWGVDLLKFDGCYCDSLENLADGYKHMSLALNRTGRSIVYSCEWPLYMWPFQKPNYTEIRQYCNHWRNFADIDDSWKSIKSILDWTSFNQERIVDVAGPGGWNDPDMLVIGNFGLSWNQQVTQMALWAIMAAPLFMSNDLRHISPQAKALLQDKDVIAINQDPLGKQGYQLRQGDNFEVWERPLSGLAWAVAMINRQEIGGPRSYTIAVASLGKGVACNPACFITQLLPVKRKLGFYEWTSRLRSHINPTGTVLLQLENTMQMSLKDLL
HPGD inh: blocks human HPGD enzyme activity | purified HPGD, NADH fluorescence kinetic, PGE2 substrate | Potency, µM, for the others: top-dose activity change, negative = inhibition, usual class: inhibitors | actives 4.3% (n = 150,000); active = well fitted inhibition curve with a large enough effect, not every such curve was filed as active; inconclusive = small, poorly fitted or top-dose-only effect, or another doubt; inactive = no such curve, though single readings can be large or run the other way; also: potency is read from the fitted curve at half-maximal effect
Target sequence (P15428 whole entry, looked up): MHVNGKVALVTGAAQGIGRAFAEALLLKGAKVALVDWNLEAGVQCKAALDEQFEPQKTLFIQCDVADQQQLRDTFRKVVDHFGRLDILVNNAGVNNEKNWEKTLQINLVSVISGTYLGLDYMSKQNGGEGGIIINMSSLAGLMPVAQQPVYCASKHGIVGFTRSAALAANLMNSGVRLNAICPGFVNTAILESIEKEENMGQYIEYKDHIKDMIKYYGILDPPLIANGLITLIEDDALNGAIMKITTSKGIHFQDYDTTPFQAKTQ
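20 nM HPGD preincubated 15 min at room temperature with compound in 50 mM Tris-HCl pH 8, 0.01% Tween 20. Started with 1 mM NAD+ and 30 uM prostaglandin E2; NADH fluorescence (360/450 nm) read 5 times over 30-s intervals, last minus first.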
ALDH1A1 inh: blocks purified human ALDH1A1 activity. P00352. Purified ALDH1A1, NADH fluorescence, propionaldehyde substrate. Potency, µM (top dose mostly 75.3 µM), without a hit: at the top dose activity, negative = inhibition, hits mostly inhibitors. actives 7.3% (n = 220,000); active = well fitted inhibition curve with a large enough effect, not every such curve was filed as active; inconclusive = small, poorly fitted or top-dose-only effect, or another doubt; inactive = no such curve, though single readings can be large or run the other way;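 also: potency is read from the fitted curve at half-maximal effect; plate controls were no enzyme wells and a reference inhibitor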
12-hLO inh: inhibitors of human 12-lipoxygenase (ALOX12). purified 12-hLO, xylenol orange hydroperoxide absorbance. Potency, µM (doses to about 57.1 µM), for the others: at the highest dose activity change, negative = inhibition, most hits filed as inhibitors. actives 0.12% (n = 150,000). AID 1452; also: potency is read from the fitted curve at half-maximal effect; nearly all actives have a fitted effect of over 55% in size
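150 nM 12hLO, 25 mM Hepes pH 7.0 + 0.01% Triton X-100; cpd preinc 15 min RT; 40 uM arachidonic acid, 30 min RT; Fe-XO 30 min; A573/A405 ratio as read-out.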
GLA spleen mod: alpha-galactosidase A (human) modulation; human spleen homogenate, 4MU-alpha-Gal fluorescence, 40 min; Potency, µM (top dose mostly 80 µM), without a hit: top-dose activity change, negative = inhibition, actives largely listed as inhibitors; actives 0.008% (n = 240,000);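 also: potency is read from the fitted curve at half-maximal effect; 0% = enzyme with vehicle and -100% = no enzyme basal signal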
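Fluorogenic readout (Ex 365/Em 440 nm) of 4-methylumbelliferone released from 1 mM 4-MU-alpha-galactoside by spleen homogenate, 40 min at 37C, pH 5.0. Data normalized to no-enzyme and enzyme controls; Hill-equation AC50 from compound titrations.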
PNC inhibitor: inhibitors of perinucleolar compartment assembly. PC3M PTB-GFP, PNC prevalence imaging, 16 h; hits give low values. activity change (PNC), negative = inhibition, % at 10 µM. actives 3.1% (n = 140,000);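 active = readout at or below -70, meaning at least 70% loss of cells showing the perinucleolar compartment, a nuclear body marking cancer cells; inconclusive = readout between -30 and a set limit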;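 also: plate controls were DMSO wells for no effect and camptothecin positive control wells for full effect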
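Read-out is percentage of cells bearing a perinucleolar compartment, from automated 20x imaging of fixed, Hoechst-stained PC3M PTB-GFP cells. Cells were seeded 4 h, then exposed 16 h to compound (23 nl of library stock) in duplicate plates.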
An asterisk follows results filed as active; ? = inconclusive; · = no result shown; [ ] = dose if it differs, or a comment. Unless noted, calls follow the shape of the dose curve; as a rule, active = well fitted curve in the direction sought with a large enough effect; inconclusive = small, poorly fitted or top-dose-only effect, or another doubt; inactive = no such curve, though single readings can be large; an effect the other way counts as inactive or inconclusive. Unless noted, % is scaled to controls: 0 for no effect and ±100 for the full control effect.

SMILES | GLA inh pH 4.5 | HPGD inh | ALDH1A1 inh | 12-hLO inh | GLA spleen mod | PNC inhibitor
COC(CNC(=O)C1CC(=O)N(CCc2ccccc2)C1)OC (centres undefined) | -2 | -16% | 11% | 7% | 1% | 14
O=C1Nc2ccc(NS(=O)(=O)c3cccs3)c3cccc1c23 | 3 | -16% | 16µM* | 3% | 13% | -25
CCCCCCN1C=CC(=C2C(=O)c3ccccc3C2=O)C=C1 | -10 | · | 3% | · | -5% | ·
CC1CC2(NC(=O)NC2=O)C(C)CN1C (centres undefined) | -5 | 1% | 11% | -4% | 0% | ?
Cc1n[nH]c(=O)n1-c1ccc(OCc2ccccc2)cc1 | 11 | · | 0% | · | -4% | ·
CCn1c(SCC(=O)Nc2ccccc2OC)nc2ccccc2c1=O | 4 | -16% | -6% | -8% | 0% | ?
Cc1ccc(OCC(=O)NC(=S)Nc2cccc(NC(=O)c3ccccc3Cl)c2)cc1 | 0 | -9% | 13µM* | -2% | -8% | 29
C=CCn1c(SCc2ccc(F)cc2)nc2c1c(=O)[nH]c(=O)n2C | -1 | -6% | ? | -2% | -4% | 23
N#CC1=C(N)SC(N)=C(C#N)C1CCc1ccccc1 | -4 | 14µM* | ? | -29% | 7% | 31
CCc1ccc(-c2cn3nc(C)c(C)nc3n2)cc1 | -4 | -3% | 2.8µM* | -5% | 18% | ?
O=C1CSC(c2cccs2)N1c1ccccc1 (centres undefined) | -8 | -7% | -1% | 1% | -16% | 9
CC(C)CCNC(=O)Cc1ccc(Nc2nc(=S)[nH]c3ccccc23)cc1 | -1 | · | 4% | · | -6% | ·
COC(=O)C1=C2SCC(=O)N2C(N)=C(C#N)C1 | 9 | · | ? | · | 5% | ·
O=Cc1cccn1-c1nccc(-c2ccco2)n1 | 1 | · | 22µM* | · | -6% | ·
Cc1ccccc1-c1ccc2ncnc(N(C)Cc3ccco3)c2c1 | · | · | 4% | · | 8% | ·
COc1ccc(Cl)cc1NC(=O)C1CCCO1 (centres undefined) | -6 | · | ? | -5% | -15% | -12
CCOC(=O)c1ccc(S(=O)(=O)NCC(c2ccc(N(C)C)cc2)c2c[nH]c3ccccc23)cc1 (centres undefined) | 0 | -16% | 13% | 5% | 0% | 71
C[C@@H](CN1CCC(Cc2ccccc2)CC1)[C@H](O)c1ccc(O)cc1 | · | · | · | -9% | · | ·
Cc1nn(CC(=O)Nc2ccc(C(=O)N3CCCC3)cc2)c(=O)c2ccccc12 | -3 | 14µM* | -15% | 2% | 0% | -4
CC#CCN1c2ccccc2[C@]23C[C@@H](C(=O)OC)N(S(=O)(=O)c4ccc(OC)cc4)C2=NC(C(=O)OC)=C(C(=O)OC)[C@H]13 | -2 | -1% | -8%[13.5 µM] | 0%[11.4 µM] | 7%[17.5 µM] | ·
CC(C)CNS(=O)(=O)c1ccc2c(c1)OCCO2 | 4 | 32µM* | -4% | 0% | 8% | 36
O=C(c1csnn1)N1CCC[C@@]2(CCN(c3ncccn3)C2)C1 | · | -13% | 4% | 3% | 12% | ·
COc1ccc(CCNC(=O)NC2CCCCC2)cc1OC | -1 | -10% | 1% | 1% | 4% | -81*
O=C(O)c1cccc(CN2C(=O)SC(Nc3cccc4ccccc34)C2=O)c1 (centres undefined) | 4 | · | ? | · | -2% | ·
CCOC(=O)c1c(Nc2ccccc2OCCOC)n[nH]c1C | -3 | · | · | · | 1% | ·
SMILES | GLA inh pH 4.5 | HPGD inh | ALDH1A1 inh | 12-hLO inh | GLA spleen mod | PNC inhibitor
C[C@@]1(O)C(O)[C@@H](CO)O[C@H]1n1cnc2c(NC3CCCC3)nc(Cl)nc21 (some centres undefined) | -19 | -19% | 10% | -5% | -10% | ·
Fc1ccc(NC(=S)NCc2cccs2)cc1 | -5 | 18µM* | -9% | -3% | 2% | -3
C=C(C)CN1CCN(c2ccc(N3C(=O)CCCC3=O)cc2[N+](=O)[O-])CC1 | 2 | · | -11% | · | -4% | ·
NCCSc1nc2ccccc2s1 | · | -6% | -5%[13.5 µM] | 4%[11.4 µM] | · | ·
CCOC(=O)c1[nH]c(C)c(C(=O)NC2CCCCCC2)c1C | 6 | -2% | -3% | -1% | 5% | 9
CCN=C(NC#N)SCc1c(F)cccc1Cl | -5 | -3% | ? | 2% | -1% | -109*
CCCCN1C(=O)/C(=C/C=C2/CC(C)(C)CN2C)SC1=S | -3 | -4% | 6.3µM* | -1% | 2% | -25
Cc1ccc(OCCCC(=O)NCc2ccco2)cc1 | -21 | 25µM* | 4% | -8% | -7% | 57
O=C(Cn1cnc2c(nnn2Cc2ccccc2)c1=O)NCc1ccco1 | -1 | 14µM* | 3% | -3% | 8% | ?
C=CCC(C)(O)/C=C/c1ccccc1 (centres undefined) | -3 | -10% | 1% | · | 6% | ·
Cc1cccc(NC(=S)NC(=O)CCc2ccccc2)c1C | -4 | -28% | 13µM* | ? | -1% | 27
COc1ccc2[nH]cc(C(=O)CN3CCN(C4CCCCC4)CC3)c2c1 | -8 | -10% | 25µM* | 9% | 8% | 22
CC1CCC/C(=C\Nc2ccc(C(=O)O)cc2)C1=O (centres undefined) | -2 | · | 14µM* | · | -12% | ·
CC1=C(C)C(c2ccccc2)NC(=S)N1 (centres undefined) | 0 | -14% | 13µM* | -5% | -5% | 37
CC1CCN(c2c(NCC3CCC(C(=O)N4CCCCC4)CC3)c(=O)c2=O)CC1 (centres undefined) | 3 | 0.5µM* | -8% | -5% | 0% | 11
COc1cc(C(=O)NNC(=O)NC2CCCCC2)cc(OC)c1OC | -1 | -1% | 6% | 1% | 1% | -120*
CN1C(=O)C(O)(CC(=O)c2ccc(F)cc2)c2cc(Br)ccc21 (centres undefined) | 6 | ? | 16% | -2% | -5% | 3
Cn1c(=O)c2c(nc(N3CCNCC3)n2Cc2ccccc2Cl)n(C)c1=O | 1 | · | -6% | · | -1% | ·
Cc1cc(C)n(CCC(=O)N/N=C/c2ccc(Br)c([N+](=O)[O-])c2)n1 | -8 | · | · | · | -2% | ·
Cc1ccc(NC(=O)c2sc(=S)n(-c3cc(C)ccc3F)c2N)cc1 | -7 | · | 13µM* | · | -10% | ·
CCCCNC(=O)c1ccc(CNc2c(N3CCC(C(=O)OCC)CC3)c(=O)c2=O)cc1 | 3 | 3.5µM* | ? | -4% | 7% | ?
COc1ccc(C2=NCC(CSc3nnc(-c4ccc5c(c4)OCO5)o3)S2)cc1 (centres undefined) | -12 | 22µM* | -16% | -15% | -11% | 32
S=c1[nH]nc(C2CCCCC2)n1/N=C/C(Cl)=C\c1ccccc1 | -4 | -27% | 5% | -15% | 10% | -27
